PubChem BioAssay AID1835 (Johns Hopkins Ion Channel Center, 2009)
Hit rate of the full screen: of about 2,400 compounds, about 750 (31%) were called active. Some of the results follow. Unmarked numbers belong to inactive results.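 Rule for the calls: active = median signal gain over dofetilide-blocked control wells reaching their mean plus 3 SD, so readout 1 at least 0; inactive = the rest.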

target: Voltage-gated inwardly rectifying potassium channel KCNH2 (Homo sapiens) (UniProt Q12809); experiment: hERG protection against dofetilide inhibition, confirmation, cell-based, thallium flux, duplicate retest, dofetilide IC70 (AID 1835); settings: hERG cell line, FluxOR thallium flux, dofetilide-blocked; at 10 µM; stronger effect = higher value
Sequence (Q12809 whole entry, looked up): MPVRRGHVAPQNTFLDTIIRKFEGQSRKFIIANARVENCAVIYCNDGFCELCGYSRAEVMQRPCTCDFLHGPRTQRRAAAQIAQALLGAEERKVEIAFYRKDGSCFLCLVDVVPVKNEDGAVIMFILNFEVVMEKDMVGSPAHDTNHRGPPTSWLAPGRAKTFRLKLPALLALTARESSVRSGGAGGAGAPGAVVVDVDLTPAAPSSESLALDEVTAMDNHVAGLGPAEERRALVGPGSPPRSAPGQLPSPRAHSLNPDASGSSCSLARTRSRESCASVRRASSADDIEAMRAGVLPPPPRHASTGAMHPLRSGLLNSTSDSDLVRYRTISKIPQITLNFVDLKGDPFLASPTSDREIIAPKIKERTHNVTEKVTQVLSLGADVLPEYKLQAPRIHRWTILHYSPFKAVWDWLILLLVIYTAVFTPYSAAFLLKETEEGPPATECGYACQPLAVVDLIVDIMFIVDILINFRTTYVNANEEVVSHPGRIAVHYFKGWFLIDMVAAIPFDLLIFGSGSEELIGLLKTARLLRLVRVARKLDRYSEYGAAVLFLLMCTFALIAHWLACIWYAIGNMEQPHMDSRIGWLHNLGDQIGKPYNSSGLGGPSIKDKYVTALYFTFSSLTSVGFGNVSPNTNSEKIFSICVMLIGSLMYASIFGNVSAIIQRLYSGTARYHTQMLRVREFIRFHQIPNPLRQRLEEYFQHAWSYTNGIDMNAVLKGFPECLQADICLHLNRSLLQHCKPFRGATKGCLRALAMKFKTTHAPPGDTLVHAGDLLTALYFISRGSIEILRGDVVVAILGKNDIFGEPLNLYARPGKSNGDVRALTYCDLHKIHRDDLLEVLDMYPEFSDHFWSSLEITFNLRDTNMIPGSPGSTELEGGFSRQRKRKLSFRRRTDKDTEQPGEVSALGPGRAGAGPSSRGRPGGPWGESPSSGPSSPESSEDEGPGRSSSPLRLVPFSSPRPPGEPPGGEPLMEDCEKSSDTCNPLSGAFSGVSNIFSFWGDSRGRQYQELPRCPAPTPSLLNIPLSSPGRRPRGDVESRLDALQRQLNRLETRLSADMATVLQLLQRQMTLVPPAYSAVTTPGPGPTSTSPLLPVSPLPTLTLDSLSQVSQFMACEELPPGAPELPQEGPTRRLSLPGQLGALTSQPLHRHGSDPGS

Point of comparison: CC(C)(C)n1nnnc1C(c1cccs1)N1CCN(Cc2ccccc2)CC1 (stereo not drawn), activity increase over dofetilide control, less the hit threshold -6%. Against it:
- COc1ccc(-c2ccc3c(N)c(C(=O)c4ccc(OC)c(OC)c4)sc3n2)cc1 — lower, -9%
- CCOC(=O)C1=C(O)/C(=C/c2ccc(OCC(=O)O)c(OC)c2)SC1=Nc1ccc(OCC)cc1 — lower, -9%
- COc1ccc(C(C(=O)NC(C)(C)C)N(C(=O)CCC(=O)Nc2cc(C)on2)c2cccc(F)c2)cc1 (stereo not drawn) — the same, -6%
- O=C(CSc1nc(N2CCCCC2)nc(N2CCCCC2)n1)c1ccccc1 — lower, -16%
- O=C(/C=C/Nc1ccc(F)cc1)c1ccco1 — lower, -22%
- Cc1cccc(N2C(=O)C(O)=C(C(=O)c3cccs3)C2c2cccc(Oc3ccccc3)c2)n1 (stereo not drawn) — lower, -12%
- CCCn1c(SCC(=O)Nc2nc(-c3ccc(OC)cc3)cs2)nc2c1c(=O)n(C)c(=O)n2C — lower, -8%
- CCCC(=O)NC(=S)Nc1nc(-c2ccc(OC)cc2)cs1 — lower, -11%
- COc1cc(C(=O)NCCNc2nc3cc(C)ccc3cc2C#N)cc(OC)c1OC — higher, -2%
- O=c1c(-c2ccccc2)[n+]([O-])c2ccccc2n1O — lower, -10%
- CCc1nnc(NC(=O)c2cccc(S(=O)(=O)N3CCN(c4ccccc4)CC3)c2)s1 — lower, -17%
- O=C(COc1ccccc1)Nc1nnc(-c2ccc(Cl)s2)o1 — lower, -9%
- CC1=Nc2ccc(C)cc2/C1=C/c1c(N)n2c(S(=O)(=O)C(C)C)nsc2nc1=O — higher, -5%
- CC(C)C(=O)Nc1c(-c2ccccc2F)c(=O)c2ccccc2n1C — the same, -6%
- Cn1c(=O)cc(-c2ccccc2)c2ccccc21 — lower, -28%
- CCOC(=O)c1c(C)cccc1OCC(N)=O — lower, -16%
- CCOC(=O)Cn1cc(C=O)c2ccccc21 — lower, -17%
- CCn1c(=O)c(-[n+]2ccccc2)c(O)c2ccccc21 — lower, -15%
- O=C1OC(/C=C/c2ccccc2)=NC/1=C/c1ccco1 — lower, -15%
- COC(=O)Cc1[nH]n(-c2nc3ccccc3s2)c(=O)c1C(C)=Nc1ccc(C)cc1 — higher, -1%
- Cn1ncc2c(NNC(=O)Cc3ccccc3)ncnc21 — lower, -13%
- COC(=O)n1c(=S)oc2cc(Cl)ccc21 — lower, -13%
- O=C(O)c1c2c(nc3ccccc13)/C(=C/c1cccc([N+](=O)[O-])c1)CCC2 — lower, -18%
- N#Cc1c2n(c3c(=O)n(Cc4ccc(Cl)cc4)cnc13)CCCC2 — lower, -14%
- Cc1cc(C)cc(N(C(=O)c2cc3ccccc3oc2=O)C2C=CS(=O)(=O)C2)c1 (stereo not drawn) — lower, -13%
- Cc1ccc(-c2cccc(C3CC=CC4C3C(=O)N(Cc3ccccc3)C4c3ccc4ccccc4c3)c2)cc1 (stereo not drawn) — higher, -1%

For COc1ccc(/C=C2\SC(c3ccc(C)cc3)=NC2=O)cc1OC, the activity increase over dofetilide control, less the hit threshold was 112% (active).
With C=CCn1c2ccccc2c(=O)c2cc(C#Cc3ccsc3)ccc21 the activity increase over dofetilide control, less the hit threshold was 17% (active).
With CCC(=O)N(CC)c1nc(-c2ccc(OC)cc2)cs1 the activity increase over dofetilide control, less the hit threshold was 17% (active).
For O=c1c(-c2cccc3ccccc23)[n+]([O-])c2ccccc2n1O, the activity increase over dofetilide control, less the hit threshold was 9% (active).
With O=c1c(-c2ccc(Cl)cc2)[n+]([O-])c2ccccc2n1O the activity increase over dofetilide control, less the hit threshold was 64% (active).
With Cc1ccc(-c2c(=O)n(O)c3ccccc3[n+]2[O-])cc1 the activity increase over dofetilide control, less the hit threshold was 52% (active).
In the case of CCOC(=O)c1c(O)c2ccccc2n(C)c1=O, the activity increase over dofetilide control, less the hit threshold is reported as 5% (active).
With Cn1c(=O)c(Sc2ccccc2)c(O)c2ccccc21 the activity increase over dofetilide control, less the hit threshold was 2% (active).
Cn1c(=O)c(-c2cc(=O)[nH][nH]2)c(O)c2ccccc21 was tested, and the activity increase over dofetilide control, less the hit threshold was 2% (active).
With O=C(O)c1ccc(Cl)cc1Nc1nc2cc(Cl)ccc2o1 the activity increase over dofetilide control, less the hit threshold was 10% (active).
In the case of Cc1sc2nc(CN3CCOCC3)[nH]c(=S)c2c1C, the activity increase over dofetilide control, less the hit threshold is reported as 92% (active).
